The panel holds about 83,000 compounds, 20% with a hit somewhere; the sample as a whole holds those more often.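 Treatment: one concentration, 48 hours, 96-well format. Scoring: percent growth, with anything below 10 considered active.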 Calls of active or inactive are those of the source.
Tested on: CAKI-1 renal
Assay: NCI-60 one-dose screen, 48 h (100 = growth as untreated, 0 = no growth, -100 = all killed)
Conditions: 10 µM unless noted

SMILES	growth
CNC(=O)c1cc(Oc2ccc(NC(=O)Nc3ccc(Cl)c(C(F)(F)F)c3)c(F)c2)ccn1	1.01% (active)
COCCOc1cnc2ccn([C@H](C)c3nnc4c(F)cc(-c5cnn(C)c5)cn34)c(=O)c2c1	65.2% (inactive)
N#Cc1c(-c2ccc(Cl)cc2)csc1NC(=O)Nc1cccc(C(F)(F)F)c1	27.8% (inactive)
CC(=O)C1CC(C)CCC1C(C)C (stereo not drawn)	122% (inactive)
O=C(COc1cccc(/C=C2\Cc3ccc(Cl)cc3C2=O)c1)Nc1nccs1	78.2% (inactive)
O=C(Cn1ccnc1)Nc1ccc(-c2nc3ccccc3s2)cc1	66.2% (inactive)
CN1CCC(CNc2ccc3ncc(-c4cccc(OC(F)(F)F)c4)n3n2)CC1	-62.8% (active)

Tested on: A498 renal
Assay: as above
Conditions: 10 µM unless noted

SMILES	growth
C=CC(=O)N1CCC(Oc2cc3c(Nc4ccc(Cl)c(Cl)c4F)ncnc3cc2OC)CC1	-69.8% (active)
FC(F)(F)c1ccc(CNc2ccc(Cc3c[nH]c4ncc(Cl)cc34)cn2)cn1	18.3% (inactive)
O=S1(=O)OC(c2cc(Cl)c(O)c(Br)c2)(c2cc(Cl)c(O)c(Br)c2)c2ccccc21	86.5% (inactive)
CC(C)(C)OC(=O)N1CCC(O)[C@@H](O[Si](c2ccccc2)(c2ccccc2)C(C)(C)C)[C@H]1/C=C/c1ccccc1 (stereo partly drawn)	68.2% (inactive)
Cc1cn(-c2cc(NC(=O)c3ccc(C)c(Nc4nccc(-c5cccnc5)n4)c3)cc(C(F)(F)F)c2)cn1	82.2% (inactive)
Cc1cnc(Nc2ccc(OCCN3CCCC3)cc2)nc1Nc1cccc(S(=O)(=O)NC(C)(C)C)c1	-95.3% (active)
